Experimental findings from PubChem BioAssay (Tox21) are described below.

SMILES strings stand for the structures. Values without a mark were called inactive. Records with an inconclusive call do not appear. Calls of active or inactive are those of the source. Unless noted, calls come from the whole dose curve; as a rule, active = well fitted curve in the direction sought with a large enough effect in the repeat runs; inconclusive = weak or mixed curves; inactive = no such curve, though single readings can be large; an effect the other way counts as inactive or inconclusive.

Assay [1] deals with Thyrotropin receptor (Homo sapiens) (UniProt P16473). The assay is described as follows: qHTS assay to identify small molecule antagonists of the thyroid stimulating hormone receptor (TSHR) signaling pathway (AID 1259385; calls by dose curve; note: nearly all actives have a fitted effect of over 20% in size). The procedure, abridged:
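Antagonist mode: compound-treated TSHR-expressing HEK293 cells were stimulated with 1.5 ng/mL TSH (final) in presence of Ro20-1724 for 30 min at RT. HTRF cAMP detection after 1 h; each compound tested at 15 concentrations, triplicate.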

A short description of assay [2]: qHTS assay to identify small molecule agonists of the estrogen receptor alpha (ER-alpha) signaling pathway in the presence of an antagonist - cell viability counter screen (AID 1259386).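 Note: series mostly up to about 92 µM; cells exposed to compounds for 22 h at 37 °C before the viability read; nearly all actives have a fitted effect of over 30% in size.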 The procedure, abridged:
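Cell viability in VM7Luc4E2 cells (endogenous full-length ER-alpha) measured by CellTiter-Fluor fluorescence in the same wells as the luciferase screen. Cells pre-cultured 5 days in charcoal-stripped serum, then treated 22 h with compounds at 15 concentrations plus 10.0nM ICI-182,780.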

For assay [3], the target named is Progesterone receptor (Homo sapiens) (UniProt P06401). Kind of assay: qHTS assay to identify small molecule agonists of the progesterone receptor (PR) signaling pathway (AID 1346784; calls by dose curve; note: nearly all actives have a fitted effect of over 30% in size). The procedure, abridged:
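Agonist qHTS: compounds pinned onto 3,000 PR-UAS-bla HEK 293T cells per well in charcoal-stripped serum medium, 16hr at 37C, then beta-lactamase activity measured by LiveBLAzer FRET fluorescence after 2 hours at room temperature.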
A general note: Quantitative high-throughput screening tests each substance at several concentrations.

Assay [4] has the same target. Kind of assay: qHTS assay to identify small molecule antagonists of the progesterone receptor (PR) signaling pathway (AID 1346795; active = well fitted inhibition curve with a large enough effect in the signal ratio in the repeat runs, not every such curve was filed as active; the % refers to the signal ratio). The procedure, abridged: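 Antagonist mode with agonist R5020 at 1 nM final and 16 hr incubation at 37C. Reporter was beta-lactamase driven by UAS in HEK293T (PR-UAS-bla), 2% charcoal-stripped serum; signal from LiveBLAzer FRET substrate, 2 hr at room temperature.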

Assay [5] in a line: qHTS assay to identify small molecule agonists of the progesterone receptor (PR) signaling pathway - cell viability counter screen (AID 1346799; calls by dose curve; note: nearly all actives have a fitted effect of over 45% in size). The procedure, abridged:
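Cytotoxicity measured by CellTiter-Glo luminescence (30 min, RT) in the same wells as the PR beta-lactamase agonist read. Those HEK293T cells had 16 h compound treatment at 37 C in 2% charcoal-stripped FBS medium.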

Assay [6] is described as follows: qHTS assay to identify small molecule antagonists of the TGF-beta/Smad signaling pathway - cell viability counter screen (AID 1346824). Note: nearly all actives have a fitted effect of over 50% in size. The procedure, abridged:
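Cytotoxicity counter-screen run in the same wells as the beta-lactamase Smad reporter read: CellTiter-Glo luminescence after 30 min at room temperature. HEK 293T SBE-bla cells had 5 hr compound exposure at 37 C with TGF-beta1 (0.25 ng/mL stock).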

Assay [7] in a line: qHTS assay to identify small molecule agonists of the TGF-beta/Smad signaling pathway - cell viability counter screen (AID 1346829). Note: top concentration of the series differs between compounds; nearly all actives have a fitted effect of over 45% in size. The procedure, abridged: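 Luminescence from CellTiter-Glo, read after a 30 min room-temperature incubation, gives cell viability of SBE-bla HEK 293T cells treated 5 hr with compounds at 37 C.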
A short description of assay [8]: qHTS assay to identify small molecule agonists of the TGF-beta/Smad signaling pathway (AID 1346859; active = well fitted activation curve with a large enough effect in the signal ratio in the repeat runs, not every such curve was filed as active; the % refers to the signal ratio; note: series mostly up to about 77 µM). The procedure, abridged: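 Fluorescence (ex 405 nm; em 460 and 530 nm) was read 2 h after LiveBLAzer FRET substrate at RT. The preceding compound treatment of overnight-plated SBE-bla HEK293T cells lasted 5 h at 37 C.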
Assay [9] has as its target Thyrotropin-releasing hormone receptor (Homo sapiens) (UniProt P34981). Kind of assay: qHTS assay to identify small molecule antagonists of the thyrotropin-releasing hormone receptor (TRHR) signaling pathway (AID 1346877; active = well fitted inhibition curve with a large enough effect in the repeat runs, not every such curve was filed as active; note: series mostly up to about 51 µM). The procedure, abridged: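 TRHR-expressing HEK293 cells loaded with calcium dye for 2 h at 37 C; compounds pre-incubated 5 min at room temperature before TRH challenge at 1 nM final. Intracellular calcium fluorescence read kinetically for 3 min; 15 concentrations in triplicate.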

Assay [10] shares this target. Kind of assay: qHTS assay to identify small molecule agonists of the thyrotropin-releasing hormone receptor (TRHR) signaling pathway (AID 1346891; calls by dose curve; note: series mostly up to about 58 µM). The procedure, abridged:
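Agonist-mode intracellular calcium readout: kinetic fluorescence over 3 min at 1 s intervals after compound addition to TRHR-HEK293 cells (18 h seeded, 2 h dye-loaded at 37 C). Fifteen concentrations, triplicates.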

Assay [11] can be described thus: Human pregnane X receptor (PXR) small molecule agonists, qHTS cell viability counter screen (AID 1346977). Note: nearly all actives have a fitted effect of over 50% in size. The procedure, abridged: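 Same-well viability read: CellTiter-Fluor added after 23 hr compound exposure, fluorescence measured 1 hr later. Cells were PXR-Luc HepG2 seeded at 2,000/well in 5% charcoal-stripped FBS medium, rested 5 hr before dosing at 37 C.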

Assay [12] can be described thus: Caspase-3/7 induction in HepG2 cells by small molecules, qHTS assay (AID 1346978). Note: nearly all actives have a fitted effect of over 15% in size. The procedure, abridged: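 Caspase-3/7 induction was measured by Caspase-Glo 3/7 luminescence (30 min, room temperature) after a 17 hr compound exposure of wild-type HepG2 cells seeded at 2,000 per well and pre-incubated 5 hr.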
Assay [13] in a line: Caspase-3/7 induction in CHO-K1 cells by small molecules, qHTS cell viability counter screen (AID 1346979). Note: nearly all actives have a fitted effect of over 35% in size. The procedure, abridged: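 Cytotoxicity counter screen: CellTiter-Fluor added to compound-treated wild-type CHO-K1 cells at 16 h (37C, 5% CO2), fluorescence measured 1 h later; same wells as caspase-3/7 measurement.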
A short description of assay [14]: Caspase-3/7 induction in CHO-K1 cells by small molecules, qHTS assay (AID 1346980). Note: nearly all actives have a fitted effect of over 15% in size. The procedure, abridged:
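Luminescent Caspase-Glo 3/7 read (30min, room temperature) quantified apoptosis induction. Cells were wild-type CHO-K1, treated with compound for 17hr at 37 C and 5% CO2.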

Assay [15] in a line: Caspase-3/7 induction in HepG2 cells by small molecules, qHTS cell viability counter screen (AID 1346981). Note: series mostly up to about 92 µM; nearly all actives have a fitted effect of over 30% in size. The procedure, abridged: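 Wild-type HepG2 cells, 2,000/well, settled 5 hr at 37 C, 5% CO2 before compound addition. Viability read by CellTiter-Fluor fluorescence, reagent added after 16 hr compound exposure, then 1 hr at 37C, in the same wells as the caspase read.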

For assay [16], the target named is Nuclear receptor subfamily 1 group I member 2 (Homo sapiens) (UniProt O75469). The assay is described as follows: Human pregnane X receptor (PXR) small molecule agonists, qHTS assay (AID 1346982). Note: nearly all actives have a fitted effect of over 35% in size. Note: potency is the fitted concentration of half-maximal effect. The procedure, abridged:
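PXR-Luc HepG2 reporter cells (CYP3A4-driven luciferase) in 5% charcoal-stripped FBS medium, plated 5 h before compound addition, then treated 24 h at 37C. Luciferase read by ONE-Glo luminescence after 30 min at room temperature.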

Assay [17] in a line: qHTS assay to identify small molecule antagonists of the progesterone receptor (PR) signaling pathway - cell viability counter screen (AID 1346798). Note: series mostly up to about 92 µM; nearly all actives have a fitted effect of over 50% in size. The procedure, abridged:
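Cytotoxicity read as CellTiter-Glo luminescence (30 min, room temperature) in the same wells as the beta-lactamase readout. HEK293T PR-UAS-bla cells in charcoal-stripped 2% FBS received compound and R5020, then 16 h at 37C, 5% CO2.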

The target of assay [18] is Nuclear receptor subfamily 1 group I member 2 (Rattus norvegicus) (UniProt Q9R1A7). The assay is described as follows: Rat pregnane X receptor (rPXR) activation by small molecules, qHTS assay (AID 1346983). Note: nearly all actives have a fitted effect of over 20% in size. As to conditions: rPXR luciferase reporter cells, One-Glo luminescence, 24 h; max activation: hits give high values. The procedure, abridged:
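Luminescent readout (One-Glo luciferase, 30 min room temperature) followed 24 hr compound treatment at 37 C of rPXR cells plated 2,000 per well and preincubated 5hr; qHTS format with compounds delivered in DMSO.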

Assay [19] deals with Nuclear receptor subfamily 1 group I member 2 (Homo sapiens) (UniProt O75469). The assay is described as follows: CYP3A4 induction through human pregnane X receptor (PXR) by small molecules, qHTS assay (AID 1346984). Note: nearly all actives have a fitted effect of over 40% in size. The procedure, abridged:
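DPX-2 HepG2 cells carrying a PXR response element and CYP3A4-promoter luciferase construct, treated with compounds 24 hr at 37C. Then P450-Glo CYP3A4 Luciferin-IPA substrate (3uM final) for 3 hr at 37C, One-Glo added, luminescence read.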
% is set by controls: 0 for no effect and ±100 for the full control effect.

Chain of Progesterone receptor (Homo sapiens) (P06401 whole entry, looked up): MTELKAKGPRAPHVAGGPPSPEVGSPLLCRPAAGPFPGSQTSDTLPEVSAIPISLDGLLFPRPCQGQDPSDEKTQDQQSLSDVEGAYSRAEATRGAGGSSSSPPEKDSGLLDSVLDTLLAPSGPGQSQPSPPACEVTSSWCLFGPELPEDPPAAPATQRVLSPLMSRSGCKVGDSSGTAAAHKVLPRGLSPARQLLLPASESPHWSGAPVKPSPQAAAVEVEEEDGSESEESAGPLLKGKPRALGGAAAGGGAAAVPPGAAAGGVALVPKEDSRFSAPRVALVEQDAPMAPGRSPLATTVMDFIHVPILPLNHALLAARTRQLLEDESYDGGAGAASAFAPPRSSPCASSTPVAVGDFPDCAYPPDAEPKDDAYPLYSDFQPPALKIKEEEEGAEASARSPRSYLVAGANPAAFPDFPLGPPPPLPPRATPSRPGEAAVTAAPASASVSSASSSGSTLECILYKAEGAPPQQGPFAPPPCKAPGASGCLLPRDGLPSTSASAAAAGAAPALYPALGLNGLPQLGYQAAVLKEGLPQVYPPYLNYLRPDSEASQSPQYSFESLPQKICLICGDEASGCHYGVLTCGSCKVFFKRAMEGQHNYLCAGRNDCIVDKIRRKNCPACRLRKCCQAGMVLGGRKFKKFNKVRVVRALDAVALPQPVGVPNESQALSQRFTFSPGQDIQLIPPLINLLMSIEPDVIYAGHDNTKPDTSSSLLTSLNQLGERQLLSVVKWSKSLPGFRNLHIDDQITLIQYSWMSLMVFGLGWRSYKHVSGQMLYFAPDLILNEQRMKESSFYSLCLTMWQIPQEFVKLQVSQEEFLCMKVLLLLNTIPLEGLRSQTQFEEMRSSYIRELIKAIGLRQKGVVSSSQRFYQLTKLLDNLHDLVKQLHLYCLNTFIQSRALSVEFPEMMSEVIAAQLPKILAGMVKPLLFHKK
Chain of Thyrotropin receptor (Homo sapiens) (P16473 whole entry, looked up): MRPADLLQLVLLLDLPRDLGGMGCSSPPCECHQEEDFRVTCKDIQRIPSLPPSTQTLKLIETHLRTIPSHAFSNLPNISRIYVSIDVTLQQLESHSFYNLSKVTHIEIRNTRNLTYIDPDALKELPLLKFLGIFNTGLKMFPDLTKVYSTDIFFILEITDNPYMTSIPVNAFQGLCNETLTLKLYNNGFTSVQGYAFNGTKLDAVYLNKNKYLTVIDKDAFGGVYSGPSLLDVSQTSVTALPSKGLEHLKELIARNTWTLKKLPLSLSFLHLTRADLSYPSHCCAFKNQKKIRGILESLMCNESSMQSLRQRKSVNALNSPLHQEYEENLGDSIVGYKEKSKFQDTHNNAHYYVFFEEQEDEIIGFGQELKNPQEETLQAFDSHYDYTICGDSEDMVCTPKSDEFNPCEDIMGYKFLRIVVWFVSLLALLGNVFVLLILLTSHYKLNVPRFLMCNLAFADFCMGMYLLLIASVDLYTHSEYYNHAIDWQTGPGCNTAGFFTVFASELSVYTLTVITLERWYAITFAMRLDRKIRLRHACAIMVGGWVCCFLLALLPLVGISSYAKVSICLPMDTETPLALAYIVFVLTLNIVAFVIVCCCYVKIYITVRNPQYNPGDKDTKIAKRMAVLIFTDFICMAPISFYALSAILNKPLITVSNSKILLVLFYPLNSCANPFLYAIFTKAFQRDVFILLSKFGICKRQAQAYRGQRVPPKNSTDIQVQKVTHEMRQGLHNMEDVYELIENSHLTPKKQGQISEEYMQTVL
Chain of Thyrotropin-releasing hormone receptor (Homo sapiens) (P34981 whole entry, looked up): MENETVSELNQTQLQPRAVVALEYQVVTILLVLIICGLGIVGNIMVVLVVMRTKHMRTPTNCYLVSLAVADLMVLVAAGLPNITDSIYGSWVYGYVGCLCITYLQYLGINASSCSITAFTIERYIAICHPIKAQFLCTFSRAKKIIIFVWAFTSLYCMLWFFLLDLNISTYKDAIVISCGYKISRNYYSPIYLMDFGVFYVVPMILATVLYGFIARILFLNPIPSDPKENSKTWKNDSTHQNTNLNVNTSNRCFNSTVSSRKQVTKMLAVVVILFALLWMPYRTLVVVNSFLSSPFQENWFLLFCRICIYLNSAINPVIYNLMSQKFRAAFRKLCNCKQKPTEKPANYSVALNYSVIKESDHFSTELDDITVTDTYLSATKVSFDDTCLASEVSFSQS
Chain of Nuclear receptor subfamily 1 group I member 2 (Homo sapiens) (O75469 whole entry, looked up): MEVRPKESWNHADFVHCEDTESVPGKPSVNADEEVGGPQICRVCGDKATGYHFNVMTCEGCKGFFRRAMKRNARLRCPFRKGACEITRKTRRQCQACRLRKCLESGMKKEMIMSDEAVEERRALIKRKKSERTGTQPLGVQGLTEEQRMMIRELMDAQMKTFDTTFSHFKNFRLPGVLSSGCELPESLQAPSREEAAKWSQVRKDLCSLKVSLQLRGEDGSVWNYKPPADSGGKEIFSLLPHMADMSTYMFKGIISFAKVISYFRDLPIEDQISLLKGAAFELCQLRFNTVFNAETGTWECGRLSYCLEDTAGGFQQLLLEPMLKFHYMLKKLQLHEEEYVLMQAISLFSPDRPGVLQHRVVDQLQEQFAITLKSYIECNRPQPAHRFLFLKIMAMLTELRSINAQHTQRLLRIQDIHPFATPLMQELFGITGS
Chain of Nuclear receptor subfamily 1 group I member 2 (Rattus norvegicus) (Q9R1A7 whole entry, looked up): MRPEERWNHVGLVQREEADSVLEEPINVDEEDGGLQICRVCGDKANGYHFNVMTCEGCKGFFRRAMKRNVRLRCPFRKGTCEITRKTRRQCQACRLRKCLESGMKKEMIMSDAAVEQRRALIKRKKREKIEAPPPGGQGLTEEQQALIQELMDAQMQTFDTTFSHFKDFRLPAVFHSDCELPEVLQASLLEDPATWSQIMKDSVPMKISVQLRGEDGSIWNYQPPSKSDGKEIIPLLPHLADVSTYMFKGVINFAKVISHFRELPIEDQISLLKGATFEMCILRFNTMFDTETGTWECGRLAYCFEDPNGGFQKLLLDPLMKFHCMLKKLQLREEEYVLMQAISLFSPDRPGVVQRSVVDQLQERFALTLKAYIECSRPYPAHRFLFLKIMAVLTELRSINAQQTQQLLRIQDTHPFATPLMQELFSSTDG

As for `N#CCN(CC#N)CCN(CC#N)CC#N`, the Potency entry in assay [1], in assay [3], in assay [4], in [5], in assay [11] and in [13] was “inactive” each time. Further, the Potency result in assay [16] is “inactive”. Further, the outcome in assay [2], in [6], in [7], in [8], in assay [9] and in [10] was inactive. Further, the call in assay [12], in assay [14] and in assay [15] was inactive.
With `CNc1ncnc2nc[nH]c12`, the Potency entry in [1], in assay [3], in assay [4], in [5], in assay [11] and in [13] was “inactive” throughout. The outcome in assay [2], in [6], in [7], in [8], in assay [9] and in [10] was inactive. Also, the result in assay [12], in [14] and in [15] was inactive. For the same compound, the Potency in assay [16] was 9.86 µM (active).
For the compound `CCCCCC[C@@H](CCC)C(=O)O`, the Potency result in assay [1], in assay [3], in [4], in assay [17], in assay [11] and in [16] was “inactive” throughout. Besides, the outcome in [2], in assay [6], in [7], in assay [8], in assay [9] and in [10] was inactive. Moreover, the compound was classed as inactive in assay [12], in [14] and in assay [15].
For `COC(=O)c1ccc(C(=O)OC)c(C(=O)OC)c1`, the Potency entry in assay [1], in assay [3], in [17], in assay [5], in [11] and in [13] was “inactive” throughout. The Potency entry in assay [16] was “inactive”. Besides, the outcome in assay [2], in assay [6], in assay [7], in assay [8], in assay [12] and in assay [14] was inactive. Besides, the outcome in assay [15] was inactive.
In the case of `CC(C)[N+](C)(C)CC(O)COc1cccc2ccccc12` (centres undefined), the Potency result in [1], in assay [3], in assay [4], in assay [5], in assay [11] and in assay [13] was “inactive” each time. Also, the Potency entry in [16] and in assay [19] was “inactive” in each case. Further, the result in assay [2], in assay [6], in assay [7], in [8], in assay [9] and in [10] was inactive. Besides, the compound was called inactive in assay [12], in assay [14] and in [15]. In [18], the max activation was -2.92%.
For `CCC(C)OC(=O)N1CCCCC1CCO` (centres undefined), the Potency entry in assay [1], in [3], in [17], in assay [5], in [11] and in [13] was “inactive” throughout. In addition, the Potency result in assay [16] was “inactive”. Also, the outcome in assay [2], in assay [6], in assay [7], in [8], in assay [9] and in assay [10] was inactive. Besides, the outcome in [12], in [14] and in assay [15] was inactive.
Turning to `CCCCc1ccc2cccc(S(=O)(=O)O)c2c1`, the Potency entry in assay [1], in assay [3], in assay [4], in assay [17], in assay [11] and in assay [13] was “inactive” in each case. Also, the Potency result in [16] is “inactive”. For the same compound, the outcome in [2], in [6], in assay [7], in [8], in assay [12] and in assay [14] was inactive. In addition, the call in assay [15] was inactive.
